Hits are enriched below; roughly 7.1% of the tested compounds scored in any of these assays.
SW480 rerep – A quantitative high throughput screen for small molecules that induce DNA re-replication in SW480 colon adenocarcinoma cells. SW480 DNA re-replication, Hoechst DNA content imaging, 48 h. Potency, µM (series often up to 46.1 µM), most hits filed as activators. hit rate 1.8% among 340,000. AID 624297, 2012; note: nearly all actives have a fitted effect of over 55% in size
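Image-based DNA-content assay: after two days of treatment, nuclei were labelled with the DNA dye Hoechst and imaged, and hits were compounds raising the count of nuclei showing high fluorescence intensity.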
IL1B secr inh – qHTS for Inhibitors of Inflammasome Signaling: IL-1-beta AlphaLISA Primary Screen; AID 743279, 2014; activity change, % at 57.5 µM; hit rate 4.7% among 360,000; THP-1 LPS/ATP IL-1B secretion, AlphaLISA, 16 h; stronger effect = lower value; in the data active = activity change below about -50%; inconclusive = mostly about -30% to -49%
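THP-1 cells pretreated 1 hr with compounds (up to 57.5 uM final), then stimulated with LPS (250 ng/mL final) plus ATP (1.25 mM final); secreted IL-1B measured by AlphaLISA after 16 hr, decreased signal indicating inhibition.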
ATXN viability – Viability Counterscreen for Primary qHTS for Inhibitors of ATXN expression; S2 cells (HEK-293 line with an ATXN2-luciferase reporter) viability, CellTiter-Fluor protease fluorescence, 24 h; Potency, µM (highest dose often 56.7 µM), most hits filed as cytotoxic; hit rate 0.49% among 400,000; AID 651635, 2014; note: nearly all actives have a fitted effect of over 40% in size
MCF10A rerep – A quantitative high throughput screen for small molecules that induce DNA re-replication in MCF 10a normal breast cells. Potency, µM (series often up to 46.1 µM), hits mostly activators. hit rate 2.9% among 350,000. MCF 10A DNA re-replication, Hoechst nuclear intensity, 48 h. AID 624296, 2012; note: nearly all actives have a fitted effect of over 50% in size
PINK1 modulator – A Quantitative High throughput Screen to Identify Chemical Modulators of PINK1 Expression; PINK1 immunofluorescence, high-content cytometry, 24 h; Potency, µM (highest dose often 76.6 µM), hits mostly activators; hit rate 0.2% among 410,000; active = well fitted activation curve with a large enough effect; inconclusive = small, poorly fitted or top-dose-only effect; cell line not stated here; note: nearly all actives have a fitted effect of over 65% in size
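PINK1 protein, normally rapidly degraded, was detected by immunofluorescence after 24 hour compound treatment of a stable cell line. Titration data (5 concentrations) came from laser-scanning cytometry, with CCCP-treated wells as controls.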
ATXN2 expr inh – Primary qHTS for Inhibitors of ATXN expression; HEK-293 ATXN2-luciferase reporter, luminescence, 24 h; Potency, µM (highest dose often 57 µM), actives largely listed as inhibitors; hit rate 0.72% among 360,000; note: nearly all actives have a fitted effect of over 55% in size
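ATXN2-luciferase reporter cells (luciferase flanked by upstream and downstream ATXN2 gene portions) were treated 24 h at 37 °C with compounds at up to 57 uM. SteadyGlo luminescence gave expression; GF-AFC fluorescence gave viability.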
A number is an active result; n = inactive; u = inconclusive; x = not tested or not shown; [ ] = another dose, or the depositor's remark. Unless noted, calls come from the whole dose curve; as a rule, active = well fitted curve in the direction sought with a large enough effect; inconclusive = small, poorly fitted or top-dose-only effect, or another doubt; inactive = no such curve, though single readings can be large; an effect the other way counts as inactive or inconclusive.

SMILES	SW480 rerep	IL1B secr inh	ATXN viability	MCF10A rerep	PINK1 modulator	ATXN2 expr inh
COc1ccc(/C=C/C(=O)Nc2cccc(S(=O)(=O)N3CCOCC3)c2)cc1OC	u	n	n	n	n	n
Cc1cc(SCC(=O)Nc2cccc(S(=O)(=O)NC3=NCCCCC3)c2)nc2ccccc12	u	-57	n	n	n	x
O=C(c1cccc(F)c1)N1CCN(Cc2c[nH]c3ccccc23)CC1	n	n	n	n	n	n
O=C(CSc1nnc(-c2ccc(O)cc2)n1Cc1ccccc1)NNC(=O)c1ccc(Br)cc1	n	-66	n	n	n	n
COC(=O)COc1cccc2c(=O)n(CC(=O)N3CCC(C)CC3)ccc12	n	-61	n	n	n	n
Cc1cc(C)cc(C(=O)NCC(=O)N2CCN(C(c3ccccc3)c3ccccc3)CC2)c1	u	n	n	16µM	n	u
CCc1nc(N2CCCC2C(=O)O)c2oc3ccccc3c2n1 (configuration not stated)	n	n	n	n	n	n
Cc1ccc(/C=C/S(=O)(=O)NCCC(=O)NCc2ccccc2F)cc1	n	n	n	n	n	n
COc1ccc(-c2cc(-c3cc(C)ccc3O)[nH]n2)cc1	u	u	u	18µM	n	n
Cc1cccc(C2c3[nH]c4ccccc4c3CCN2C(=O)c2noc3c2CCCC3)n1 (configuration not stated)	n	-54	u	n	n	n
COc1cccc(OC)c1C(=O)Nc1sc2c(c1C(N)=O)CCN(Cc1ccccc1)C2	n	n	n	n	n	n
Cc1cccc(CSc2ncc(Cl)c(C(=O)Nc3sc4c(c3C#N)CCCC4)n2)c1	x	x	n	x	n	n
COc1ccc(NC(=O)Cc2ccc(Cl)c(Cl)c2)cn1	n	n	n	n	n	x
O=C(O)c1cnc(-c2ccccc2)nc1-c1ccccc1	n	n	n	n	n	n
Cc1cccc(NCc2cccc3ccccc23)n1	n	n	n	n	n	x
COCCn1c(C)cc(C(=O)CSc2nc(C)cc(C)c2C#N)c1C	n	-51.9	n	n	n	n
CCCCc1nc(Cl)c(C#N)c2c1CSC(C)(C)C2	u	n	n	23µM	n	x
O=S1(=O)C=C(Sc2nnc(-c3ccccc3)o2)c2ccccc21	0.581µM	-101.7	x	u	n	10µM
CC(=O)Nc1ccccc1-c1nc(CNC(=O)c2ccc(F)c(F)c2)c(C)o1	x	x	n	x	n	x
N=c1c2c(n(Cc3ccc([N+](=O)[O-])cc3)c3c1CCC3)CCCC2	n	n	n	n[9.22 µM]	n	n
CN(C)CCN(C)Cc1ccccc1Sc1cccc2ccccc12	u	-105	20µM	u	n	25µM
Nc1c(C(=O)N2CCCCC2)sc2nc3c(cc12)CCCC3	n	n	n	u	n	n
CCc1nc(N2CCN(C(=O)CCCl)CC2)c2c3c(sc2n1)CCCC3	x	n	n	x	n	x
CC(=O)c1ccc(OCC(=O)N2CCCCC2)cc1	x	x	n	x	x	n
O=C(/C=C/c1ccc(Cl)cc1)c1ccc([N+](=O)[O-])o1	u	u	11.2µM	8.2µM	n	u
SMILES	SW480 rerep	IL1B secr inh	ATXN viability	MCF10A rerep	PINK1 modulator	ATXN2 expr inh
COc1ccc(-c2csc(N(Cc3ccco3)C(=O)c3cccs3)n2)cc1	n	n	n	n	n	x
Cc1cc(C)cc(N(CCC(=O)O)S(=O)(=O)c2ccc3ccccc3c2)c1	u	n	u	8.2µM	n	n
C/C=C1\[C@H]2C=C(C)C[C@]1(N)c1ccc(=O)[nH]c1C2	x	x	n	x	x	n
CCOC(=O)c1sc2ccccc2c1S(=O)(=O)Nc1ccc(CC)cc1	x	x	n	x	n	n
C[C@@H]1CN(Cc2ccc3c(c2)CN(Cc2cccn2-c2ccc(Cl)cn2)CCO3)C[C@H](C)O1	x	x	n	x	n	x
O=C(CN1CCOCC1)N1CCN(c2nnc(-c3ccccc3)c3ccccc23)CC1	n	n	n	n	n	n
COc1ccc2ncccc2c1Cc1c(OC)ccc2ncccc12	u	-75.0	n	u	n	u
CCOc1ccccc1-c1noc(CSc2nnc(-c3ccccc3)n2-c2ccc(F)cc2)n1	x	x	n	x	n	n
COc1ccccc1Nc1ncnc2c1c(C)c(C)n2CCCN(C)C	20.6µM	u	n	u	n	u
COc1cc(C2CC(=O)c3c([nH]c(C(=O)OCc4ccc(C)cc4)c3C)C2)cc(OC)c1OC (configuration not stated)	x	x	x	x	n	x
Cc1cc2[nH]c3ccccc3c2c(C)n1	n	-94	n	u	n	u
Cc1c(OCC(=O)NC2CC(C)(C)NC(C)(C)C2)ccc2c1oc(=O)c1ccccc12	13µM	u	u	n	n	18µM
COc1cc(/C=C(/C(=O)c2cccs2)c2nc3ccccc3[nH]2)cc(OC)c1O	23µM	-98	u	16µM	n	u
COC(=O)c1ccc(C)c(NS(=O)(=O)c2ccc(C)c([N+](=O)[O-])c2)c1	n	n	n	u	n	n
COc1ccccc1CNC(=O)c1cc2c(=O)oc3ccc(C)cc3c2s1	x	x	n	x	n	n
Cc1cccc(C(=O)NCCc2nc3ccccc3n2CCC(C)C)c1	x	x	u	x	n	u
CCCCCCc1ccc(OC(=O)c2ccncc2)cc1	n	n	n	n	n	x
COCCN(CCOC)S(=O)(=O)c1ccc(C(=O)Nc2nc(-c3ccccc3)c(C(=O)c3ccccc3)s2)cc1	n	n	n	u	n	n
FC(F)Oc1ccc(NC(=S)N2CCc3ccccc32)cc1	n	-61.4	n	n	n	n
Cc1sc(-n2c(C)cc(/C=C3\SC(=S)NC3=O)c2C)c(C#N)c1C	8.2µM	n	u	n	n	n
COc1cc(NC(=O)c2cccs2)c(OC)cc1NC(=O)Cc1ccccc1	n	-54	n	n	n	n
CCCCOC(=O)Nc1ccc(C(C)C)cc1	n	-59.9	n	n	n	n
COc1ccccc1S(=O)(=O)Cc1ccc(C(=O)NCc2ccc(Cl)cc2)o1	x	x	u	x	n	n
